Assay results reported in PubChem BioAssay AID1159580 (chemical genetic matrix, 2015).
Among all 5,500 compounds or so, about 2,000 (36%) were called active. Another 18% or so got no clear call; they are omitted. No stated cut-off is given here; in the data, active means normalized growth mostly below about 0.91 (no sharp cut-off); inconclusive means no clear call, values can overlap the other calls; inactive means mostly above about 0.92. Some of the results follow.

Assay: chemical genetic growth profiling, strain panel (AID 1159580);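 further: tested at 20 µM; growth read once vehicle control cultures reached saturation at 30 °C; 1 = growth at the plate median or of vehicle wells; lower values mean less growth of the strain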
Settings: growth OD

Measured: normalized growth

CC(=O)[C@H]1CCC2C3CCC4=CC(=O)CC[C@]4(C)C3CC[C@@]21C (some centres not stated)
active: S. cerevisiae deletion strains, locus YKL085W, strain MDH1 (second series), hits give low values 0.929 | S. cerevisiae deletion strains, locus YKL085W, strain MDH1, hits give low values 0.929 | S. cerevisiae deletion strains, locus YKR001C, strain vps1, hits give low values 0.704 | S. cerevisiae deletion strains, locus YLR039C, strain RIC1, hits give low values 0.447 | S. cerevisiae deletion strains, locus YLR262C, strain YPT6 (second series), hits give low values 0.475 | S. cerevisiae deletion strains, locus YLR262C, strain YPT6, hits give low values 0.494 | S. cerevisiae deletion strains, locus YLR268W, strain sec22, hits give low values 0.718 | S. cerevisiae deletion strains, locus YLR320W, strain mms22, hits give low values 0.615 | S. cerevisiae deletion strains, locus YLR371W, strain rom2, hits give low values 0.904 | S. cerevisiae deletion strains, locus YLR418C, strain cdc73, hits give low values 0.441 | S. cerevisiae deletion strains, locus YML032C, strain rad52, hits give low values 0.76 | S. cerevisiae deletion strains, locus YMR078C, strain ctf18, hits give low values 0.724 | S. cerevisiae deletion strains, locus YMR205C, strain PFK2, hits give low values 0.813 | S. cerevisiae deletion strains, locus YMR223W, strain ubp8, hits give low values 0.782 | S. cerevisiae deletion strains, locus YNL071W, strain lat1, hits give low values 0.632 | S. cerevisiae deletion strains, locus YNL271C, strain bni1, hits give low values 0.889 | S. cerevisiae deletion strains, locus YNL298W, strain CLA4, hits give low values 0.865 | S. cerevisiae deletion strains, locus YNL307C, strain MCK1, hits give low values 0.185 | S. cerevisiae deletion strains, locus YNR052C, strain pop2, hits give low values 0.733 | S. cerevisiae deletion strains, locus YOL147C, strain pex11, hits give low values 0.527 | S. cerevisiae deletion strains, locus YOR144C, strain elg1, hits give low values 0.852 | S. cerevisiae deletion strains, locus YOR184W, strain ser1, hits give low values 0.284 | S. cerevisiae deletion strains, locus YOR270C, strain vph1, hits give low values 0.704 | S. cerevisiae deletion strains, locus YOR316C, strain cot1, hits give low values 0.884 | S. cerevisiae deletion strains, locus YPL051W, strain arl3, hits give low values 0.903 | S. cerevisiae deletion strains, locus YPL078C, strain atp4, hits give low values 0.874 | S. cerevisiae deletion strains, locus YPR119W, strain clb2, hits give low values 0.919 | S. cerevisiae deletion strains, locus YPR163C, strain tif3, hits give low values 0.527 | S. cerevisiae deletion strains, strain wtn01, hits give low values 0.789
inactive: S. cerevisiae deletion strains, locus YJR075W, strain HOC1, hits give low values 0.949 | S. cerevisiae deletion strains, locus YKL009W, strain mrt4, hits give low values 0.914 | S. cerevisiae deletion strains, locus YKL068W, hits give low values 0.947 | S. cerevisiae deletion strains, locus YKL160W, strain elf1, hits give low values 0.913 | S. cerevisiae deletion strains, locus YKL190W, strain CNB1, hits give low values 0.978 | S. cerevisiae deletion strains, locus YKR026C, strain gcn3, hits give low values 0.981 | S. cerevisiae deletion strains, locus YKR091W, strain srl3, hits give low values 0.977 | S. cerevisiae deletion strains, locus YLL001W, strain dnm1, hits give low values 0.989 | S. cerevisiae deletion strains, locus YLL026W, hits give low values 0.978 | S. cerevisiae deletion strains, locus YLL041C, strain sdh2, hits give low values 0.977 | S. cerevisiae deletion strains, locus YLR027C, strain aat2, hits give low values 0.95 | S. cerevisiae deletion strains, locus YLR058C, strain SHM2, hits give low values 0.974 | S. cerevisiae deletion strains, locus YLR102C, strain apc9, hits give low values 0.942 | S. cerevisiae deletion strains, locus YLR113W, strain HOG1, hits give low values 0.958 | S. cerevisiae deletion strains, locus YLR221C, strain rsa3, hits give low values 0.955 | S. cerevisiae deletion strains, locus YLR258W, strain gsy2, hits give low values 0.962 | S. cerevisiae deletion strains, locus YLR330W, strain CHS5, hits give low values 0.978 | S. cerevisiae deletion strains, locus YLR342W, strain FKS1 (second series), hits give low values 0.814 | S. cerevisiae deletion strains, locus YLR342W, strain FKS1, hits give low values 0.94 | S. cerevisiae deletion strains, locus YLR357W, strain rsc2, hits give low values 1.05 | S. cerevisiae deletion strains, locus YLR370C, strain arc18, hits give low values 0.957 | S. cerevisiae deletion strains, locus YLR384C, strain iki3, hits give low values 0.968 | S. cerevisiae deletion strains, locus YML016C, strain PPZ1, hits give low values 0.963 | S. cerevisiae deletion strains, locus YML120C, strain ndi1, hits give low values 0.966 | S. cerevisiae deletion strains, locus YML124C, strain tub3, hits give low values 0.942 | S. cerevisiae deletion strains, locus YMR058W, strain fet3, hits give low values 0.923 | S. cerevisiae deletion strains, locus YMR125W, strain sto1, hits give low values 0.942 | S. cerevisiae deletion strains, locus YMR129W, hits give low values 0.976 | S. cerevisiae deletion strains, locus YMR231W, strain pep5, hits give low values 0.96 | S. cerevisiae deletion strains, locus YMR263W, strain SAP30, hits give low values 0.973 | S. cerevisiae deletion strains, locus YMR307W, strain GAS1, hits give low values 0.78 | S. cerevisiae deletion strains, locus YNL067W, strain RPL9B, hits give low values 0.952 | S. cerevisiae deletion strains, locus YNL128W, strain TEP1, hits give low values 0.99 | S. cerevisiae deletion strains, locus YNL153C, strain GIM3, hits give low values 0.967 | S. cerevisiae deletion strains, locus YNL183C, strain NPR1, hits give low values 0.933 | S. cerevisiae deletion strains, locus YNL209W, strain ssb2, hits give low values 0.991 | S. cerevisiae deletion strains, locus YNL233W, strain BNI4, hits give low values 0.947 | S. cerevisiae deletion strains, locus YNL248C, strain rpa49, hits give low values 0.94 | S. cerevisiae deletion strains, locus YNL250W, strain rad50, hits give low values 0.917 | S. cerevisiae deletion strains, locus YNL322C, strain KRE1 (second series), hits give low values 1 | S. cerevisiae deletion strains, locus YNL322C, strain KRE1, hits give low values 0.989 | S. cerevisiae deletion strains, locus YNR049C, strain mso1, hits give low values 0.975 | S. cerevisiae deletion strains, locus YOL006C, strain TOP1, hits give low values 0.652 | S. cerevisiae deletion strains, locus YOL012C, strain htz1 0.798 | S. cerevisiae deletion strains, locus YOR001W, strain rrp6, hits give low values 0.934 | S. cerevisiae deletion strains, locus YOR061W, strain CKA2, hits give low values 0.964 | S. cerevisiae deletion strains, locus YOR069W, strain VPS5, hits give low values 0.978 | S. cerevisiae deletion strains, locus YOR070C, strain gyp1, hits give low values 0.955 | S. cerevisiae deletion strains, locus YOR080W, strain dia2, hits give low values 0.993 | S. cerevisiae deletion strains, locus YOR083W, strain WHI5, hits give low values 0.941 | S. cerevisiae deletion strains, locus YOR106W, strain vam3, hits give low values 0.95 | S. cerevisiae deletion strains, locus YOR136W, strain idh2, hits give low values 0.943 | S. cerevisiae deletion strains, locus YOR231W, strain MKK1, hits give low values 0.937 | S. cerevisiae deletion strains, locus YOR265W, strain rbl2, hits give low values 0.967 | S. cerevisiae deletion strains, locus YOR290C, strain snf2, hits give low values 0.926 | S. cerevisiae deletion strains, locus YPL055C, strain LGE1, hits give low values 0.929 | S. cerevisiae deletion strains, locus YPL106C, strain sse1, hits give low values 1.05 | S. cerevisiae deletion strains, locus YPL240C, strain hsp82, hits give low values 0.964 | S. cerevisiae deletion strains, locus YPL241C, strain CIN2, hits give low values 0.977 | S. cerevisiae deletion strains, locus YPL256C, strain CLN2, hits give low values 0.981 | S. cerevisiae deletion strains, locus YPR141C, strain kar3, hits give low values 0.937 | S. cerevisiae deletion strains, locus YPR167C, strain met16, hits give low values 0.945 | S. cerevisiae strains, strain wild type, hits give low values 0.974
